Results on 66 compounds are retold here after the antibiotic and cytotoxicity screens of Wong et al. (2023).

In all, about 39,000 compounds went through this assay and about 3,300 (8.5%) were called active. This is one part of a sample in which actives are shown more often than they occur.

In the experiment the test system is HepG2. The experiment in a line: cytotoxicity call (relative viability < 0.9). The following applies: 10 µM.
As to `COCC(=O)N1CC[C@]2(CC1)CN([C@H](CO)c1[nH]c3cc(ccc3c12)OC)C(=O)Nc1ccccc1F`, the cytotoxicity call was “inactive”.
In the case of `C[C@@H]1CN([C@H](C)CO)S(=O)(=O)c2ccc(C#CCN(C)C)cc2O[C@H]1CN(C)C(=O)c1ccccc1F` it was “inactive”; in that of `C[C@@H]1CCCCO[C@@H](CN(C)C(=O)Nc2ccc3c(c2)OCO3)[C@H](C)CN([C@@H](C)CO)C(=O)c2cc(NS(=O)(=O)c3ccc(F)cc3)ccc2O1`, “inactive”.
For `C[C@@H]1CCCCO[C@H](CN(C)Cc2ccc(C(F)(F)F)cc2)[C@@H](C)CN([C@@H](C)CO)C(=O)c2cc(NC(=O)Nc3ccc(C(F)(F)F)cc3)ccc2O1` the value was “inactive”; for `CCS(=O)(=O)Nc1ccc2c(c1)C(=O)N(C)[C@H]1CC[C@H](CC(=O)NCc3ccc(OC)cc3)O[C@@H]1CO2`, “inactive”.
In the case of `O=C1/C(=C/c2cn(-c3ccccc3)nc2-c2ccc(OCc3ccc(Cl)cc3)cc2)SC(=S)N1CCS(=O)(=O)O` it was “inactive”; in that of `Cc1noc(C)c1S(=O)(=O)Nc1ccc2c(c1)C(=O)N([C@@H](C)CO)C[C@H](C)[C@@H](CN(C)C(=O)Nc1ccccc1)O2`, “inactive”.
For `CC(C)(C)c1ccc(NC(=O)N[C@H]2CCCc3ccccc32)cc1`, the cytotoxicity call is “active”.
For `C[C@@H]1CN([C@@H](C)CO)C(=O)c2cc(NS(C)(=O)=O)ccc2O[C@H]1CN(C)C(=O)Nc1ccc(C(F)(F)F)cc1` the value was “inactive”; for `CCCCc1nc(-c2ccc(OCCCN(CC)CC)cc2)cn1-c1ccc(Oc2ccc(Cl)cc2)cc1`, “active”; for `Cc1ccc(S(=O)(=O)N(C)C[C@@H]2Oc3ccc(NC(=O)Nc4ccc(C(F)(F)F)cc4)cc3CC(=O)N([C@H](C)CO)C[C@@H]2C)cc1`, “active”.
In the case of `O=c1[nH]snc1N1CCCCC1` it was “inactive”; in that of `COc1cccc(CNC(=O)C[C@@H]2C=C[C@H](NC(=O)C3CCOCC3)[C@H](CO)O2)c1`, “inactive”; in that of `c1ccc2[nH]c(-c3ccncc3)nc2c1`, “inactive”.
For `C[C@@H]1CCCCO[C@H](CN(C)S(=O)(=O)c2ccc(Cl)cc2)[C@@H](C)CN([C@H](C)CO)C(=O)c2cc(NC(=O)Nc3ccc(F)cc3)ccc2O1` the value was “inactive”; for `COc1ccc(C2Sc3ccccc3N(CCN(C)C)C(=O)C2OC(C)=O)cc1.Cl` (stereo unspecified), “inactive”.
With `C[C@@H]1CCCCO[C@@H](CN(C)Cc2ccc(C(=O)O)cc2)[C@H](C)CN([C@@H](C)CO)C(=O)c2cc(NS(=O)(=O)c3cccs3)ccc2O1`, the cytotoxicity call was “inactive”.
For `CCCCCCCCCCCCC[N+](C)(C)Cc1ccccc1.O.[Cl-]`, the cytotoxicity call was “active”.
In the case of `COc1ccc(S(=O)(=O)Nc2ccc3c(c2)C(=O)N([C@@H](C)CO)C[C@H](C)[C@@H](CN(C)Cc2ccc(-c4ccccc4)cc2)O3)cc1` it was “active”; in that of `CC1(C)CCC(CN2CCN(c3ccc(C(=O)NS(=O)(=O)c4ccc(NCC5CCOCC5)c([N+](=O)[O-])c4)c(Oc4cnc5[nH]ccc5c4)c3)CC2)=C(c2ccc(Cl)cc2)C1`, “inactive”.
In the case of `CCC(=O)c1ccc(Cl)s1` it was “inactive”.
In the case of `COc1ccccc1CNC(=O)C[C@H]1C[C@@H]2c3cc(NC(=O)C4CCOCC4)ccc3O[C@@H]2[C@@H](CO)O1` it was “inactive”.
Regarding `Cc1cc(C(=O)Nc2cccc3c2O[C@H](CN(C)C(=O)NC(C)C)[C@@H](C)CN([C@@H](C)CO)C3=O)n(C)n1`, the cytotoxicity call was “inactive”.
In the case of `Cc1ccc(S(=O)(=O)N[C@H](C(=O)NCCn2cc(-c3cccc(/C=C/C(=O)NO)c3)nn2)C(C)C)cc1` it was “inactive”; in that of `C[C@@H]1CN([C@@H](C)CO)S(=O)(=O)c2ccc(C#Cc3ccccc3F)cc2O[C@@H]1CN(C)CC1CCOCC1`, “inactive”.
Take `C[C@@H]1CCCCO[C@H](CN(C)C(=O)C2CCCCC2)[C@@H](C)CN([C@@H](C)CO)C(=O)c2cc(NC(=O)Nc3ccc(F)cc3)ccc2O1`: the cytotoxicity call was “active”.
For `COc1ccc(S(=O)(=O)Nc2ccc3c(c2)C(=O)N([C@H](C)CO)C[C@@H](C)[C@@H](CN(C)C(=O)C2CCCCC2)OCCCC[C@H](C)O3)cc1` the value was “inactive”; for `C[C@@H]1CN([C@H](C)CO)C(=O)c2cccc(NC(=O)Nc3ccccc3)c2O[C@@H]1CN(C)CC1CCCCC1`, “inactive”.
As for `O=C1N[C@@H](Cc2c[nH]c3ccccc23)COC(=O)[C@@H](Cc2ccc(F)cc2)CC=CC[C@@H]1CC(=O)N(CCO)Cc1ccccc1`, the cytotoxicity call is “active”.
For `COc1cc(OC)c(C(=O)CCCN2CCCC2)c(OC)c1.Cl` the value was “inactive”.
For `C[C@@H]1CCCCO[C@@H](CN(C)S(=O)(=O)c2cccs2)[C@H](C)CN([C@@H](C)CO)C(=O)c2cc(NS(=O)(=O)c3cn(C)cn3)ccc2O1` the value was “inactive”; for `CN1CCN(C(=O)C[C@@H]2CC[C@H]3[C@@H](COC[C@H](O)CN3C(=O)C3CCOCC3)O2)CC1`, “inactive”.
In the case of `C[C@@H]1CN([C@H](C)CO)C(=O)Cc2cc(NC(=O)c3ccncc3)ccc2O[C@H]1CN(C)Cc1ccc(-c2ccccc2)cc1` it was “inactive”.
Take `COc1ccc(NC(=O)Nc2cccc3c2O[C@H](CN(C)Cc2ccc(Oc4ccccc4)cc2)[C@@H](C)CN([C@@H](C)CO)C3=O)cc1`: the cytotoxicity call is “inactive”.
In the case of `Cc1noc(C)c1NC(=O)N(C)C[C@@H]1Oc2c(NS(=O)(=O)c3ccccc3)cccc2C(=O)N([C@@H](C)CO)C[C@@H]1C` it was “inactive”.
In the case of `COCc1cc(C)nc(N)c1C#N` it was “inactive”; in that of `C[C@H]1CN([C@@H](C)CO)C(=O)c2cccc(NC(=O)C3CC3)c2O[C@@H]1CN(C)C(=O)Nc1ccc2c(c1)OCO2`, “inactive”.
In the case of `CC(C)NCC(O)c1ccc2ccccc2c1.Cl` (stereo unspecified), the cytotoxicity call is “inactive”.
For `CN1CCN(CCCN2c3ccccc3Sc3ccc(C(F)(F)F)cc32)CC1.Cl.Cl` the value was “active”; for `CN(C)CC(=O)N[C@H]1CC[C@@H](CCn2cc(CN(C)C)nn2)O[C@H]1CO`, “inactive”; for `Cc1ccc(Nc2nc(-c3ccc(C)cc3)c(C)s2)cc1`, “inactive”.
In the case of `COc1ccc(CN(C)C[C@H]2OCCCC[C@@H](C)Oc3ccc(NS(=O)(=O)c4ccc(Cl)cc4)cc3C(=O)N([C@H](C)CO)C[C@@H]2C)cc1` it was “inactive”; in that of `COCOC[C@H](C)N1C[C@@H](C)[C@H](CN(C)S(=O)(=O)c2ccc(F)cc2)OCCCC[C@H](C)Oc2ccc(NC(=O)Nc3ccccc3)cc2C1=O`, “inactive”; in that of `C[C@H](CO)N1C[C@H](C)[C@@H](CN(C)C(=O)c2ccncc2)Oc2cc(C#Cc3ccncc3)ccc2S1(=O)=O`, “active”.
With `COc1ccc(NC(=O)Nc2ccc3c(c2)C(=O)N([C@@H](C)CO)C[C@@H](C)[C@H](CN(C)S(=O)(=O)c2ccccc2)OCCCC[C@H](C)O3)cc1`, the cytotoxicity call is “inactive”.
For `CC(C)NC(=O)N(C)C[C@@H]1Oc2ccc(NC(=O)Nc3ccc4c(c3)OCO4)cc2C(=O)N([C@H](C)CO)C[C@H]1C` the value was “inactive”; for `COc1ccc(NC(=O)N(C)C[C@H]2OCCCC[C@H](C)Oc3ccc(NC(=O)Nc4c(C)noc4C)cc3C(=O)N([C@H](C)CO)C[C@@H]2C)cc1`, “inactive”; for `C[C@@H]1CCCCO[C@H](CN(C)C(=O)NC2CCCCC2)[C@@H](C)CN([C@H](C)CO)C(=O)c2cc(NC(=O)Nc3ccc(C(F)(F)F)cc3)ccc2O1`, “inactive”.
For `C[C@@H]1CC[C@]2(C(=O)O[C@@H]3O[C@H](CO)[C@@H](O)[C@H](O)[C@H]3O)CC[C@]3(C)C(=CC[C@H]4[C@@]5(C)C[C@@H](O)[C@H](O)[C@@](C)(CO)[C@@H]5CC[C@]43C)[C@@H]2[C@]1(C)O` the value was “inactive”; for `C=C1C[C@@]23CC[C@@H]4[C@@](C)(CCC[C@@]4(C)C(=O)OC)[C@H]2CC[C@@H]1C3`, “inactive”; for `Cc1ccc(S(=O)(=O)N(C)C[C@@H]2Oc3c(NS(=O)(=O)c4cccs4)cccc3C(=O)N([C@H](C)CO)C[C@@H]2C)cc1`, “active”.
In the case of `C[C@@H]1CN([C@@H](C)CO)C(=O)c2c(c3ccccc3n2C)-c2ccccc2CO[C@@H]1CN(C)C(=O)Nc1ccc(-c2ccccc2)cc1`, the cytotoxicity call is “inactive”.
In the case of `NCCCCCc1nnc(SCC(N)=O)o1` it was “inactive”.
In the case of `CC(=O)N1CCN(c2ccnc3c2c(=O)n(CC(=O)NC(C)(C)C)c(=O)n3C)CC1` it was “inactive”; in that of `C[C@@H]1CN([C@H](C)CO)S(=O)(=O)c2ccc(C#Cc3cccnc3)cc2O[C@@H]1CN(C)C(=O)Nc1ccc2c(c1)OCO2`, “inactive”.
For the compound `C[C@H]1CN([C@@H](C)CO)C(=O)c2cccc(NC(=O)Nc3ccc(C(F)(F)F)cc3)c2O[C@H]1CN(C)Cc1ccc(Cl)c(Cl)c1`, the cytotoxicity call was “inactive”.
In the case of `C[C@@H]1CCCCO[C@H](CN(C)S(=O)(=O)c2ccccc2)[C@@H](C)CN([C@H](C)CO)C(=O)c2cc(NS(=O)(=O)c3cn(C)cn3)ccc2O1` it was “inactive”; in that of `CN(C)CC(=O)N1[C@@H](CO)[C@H](c2ccc(C3=CCCC3)cc2)C12CN(S(=O)(=O)Cc1ccccc1)C2`, “inactive”.
In the case of `C[C@H](CCC(=O)NCC(=O)NCCS(=O)(=O)O)[C@H]1CC[C@H]2[C@@H]3[C@H](O)C[C@@H]4C[C@H](O)CC[C@]4(C)[C@H]3C[C@H](O)[C@]12C`, the cytotoxicity call is “active”.
In the case of `C[C@H]([C@H](C)N1CC(=O)NC(=O)C1)N1CC(=O)NC(=O)C1` it was “inactive”; in that of `CCNC(=O)C[C@@H]1CC[C@H](NC(=O)C2CCOCC2)[C@H](CO)O1`, “inactive”.
For `C[C@H]1CCCN(C(=O)N2c3ccccc3Sc3ccccc32)C1` the value was “inactive”.
For `CSCCC(NC(=O)C(Cc1c[nH]c2ccccc12)NC(=O)CCNC(=O)OC(C)(C)C)C(=O)NC(CC(=O)O)C(=O)NC(Cc1ccccc1)C(N)=O` (stereo unspecified) the value was “inactive”; for `C[C@@H]1CN([C@@H](C)CO)C(=O)c2cccc(NS(=O)(=O)c3ccc(Cl)cc3)c2O[C@H]1CN(C)Cc1ccc(Cl)c(Cl)c1`, “inactive”; for `Cc1csc2sc(/C=N/Cc3cccs3)c(C)c12`, “active”.
With `COc1cc(-c2coc3cc(OC4OC(CO)C(O)C(O)C4O)c(OC)c(O)c3c2=O)cc(O)c1OC` (stereo unspecified), the cytotoxicity call was “active”.
